Out of some 52,000 compounds screened, about 4,300 (8.3%) were called active. The sample holds actives, similar compounds and a random draw of the others, so the mix is not that of the screen. A number with no mark means an inactive call. Cut-off read from the data, not from the text of the source: active = survival mostly below about 52% (no sharp cut-off); inactive = mostly above about 56%.
Each molecule was assayed on DeltatarO mutant (assay: growth inhibition of S. aureus wild type versus tarO mutant, primary screen, teichoic acid synthesis inhibitors, RN4220, OD600 (AID 463173)). Conditions: OD600, 18 h, hits give low values, screened at 18.75 µg/mL (by protocol).
With `CCOc1ccc(NC(=O)NC(C)c2c(-n3cccc3)sc3c2CCN(CC)C3)cc1` (centres undefined) the survival was 96%. `CCC1CN(C(=O)N2CCC(C(=O)NCCc3ccc(OC)c(OC)c3)CC2)c2ccccc2O1` (centres undefined) gave a survival of 74%. `CCCc1cc(=O)oc2c(C)c3c(cc12)CN(CCc1ccc(Cl)cc1)CO3` was tested, and the survival was 39% (active). For `Cc1cccc(OCC(=O)Nc2ccc3nc(SCc4ccccc4)sc3c2)c1`, the survival was 112%. For `c1ccc(-c2cn(-c3ccccc3)c3ncnc(N4CCN(c5ccccc5)CC4)c23)cc1`, the survival was 90%. With `CCCn1ccc2c(OCC(=O)Nc3ccccc3OCC)cccc2c1=O` the survival was 102%. `COCCNc1cc(N2CCN(C3CCCCC3)CC2)c2noc3c2c1C(=O)c1ccccc1-3` was tested, and the survival was 57%. `COc1ccccc1CCNC(=O)C(=O)NCC(c1cccs1)S(=O)(=O)c1ccccc1` (centres undefined) gave a survival of 82%. With `CCOc1ccc(N(C(=O)c2ccc(Cl)cc2)S(=O)(=O)c2ccc3c(c2)n(C)c(=O)n3C)cc1` the survival was 37% (active). For `CC(C)(C)c1ccc(C2Sc3ccccc3NC3=C2C(=O)c2ccccc23)cc1` (centres undefined), the survival was 98%. With `Cc1ccc(-n2ncc(C(=O)NCCCN3CCc4ccccc4C3)c2C2CCN(C(=O)OC(C)(C)C)CC2)cc1C` the survival was 73%. `Cc1ccc2[nH]cc(C(c3ccccc3)c3cccs3)c2c1` (centres undefined) was tested, and the survival was 12% (active). `COC(=O)c1ccccc1NC(=O)c1cnc2c(-c3cccc(C)c3)c(C)nn2c1C` gave a survival of 128%. Work on `O=C(NCc1ccccc1)c1ccc2c(c1)CCN2S(=O)(=O)c1ccc(Cl)cc1` yielded a survival of 73%. `Cc1ccccc1OCC(=O)Nc1ccc(S(=O)(=O)Nc2ncccn2)cc1` showed a survival of 133%. Work on `Cc1ccc(NC(=O)/C(C#N)=C/c2ccc(C(C)C)cc2)cc1C` yielded a survival of 81%. `Cc1cc(OC(C)C(=O)N(Cc2ccco2)Cc2ccco2)cc(C)c1Cl` (centres undefined) was tested, and the survival was 35% (active). `CCc1ccc(NC(=O)N(Cc2c[nH]c3ccccc23)C2CCCCCC2)cc1` was tested, and the survival was 102%. Work on `Cc1ccc(-c2cc(NC(=O)COc3c(C)cc(C)cc3C)on2)cc1` yielded a survival of 67%. `CC(C)Sc1oc(-c2cccs2)nc1S(=O)(=O)c1ccc(Cl)cc1` gave a survival of 66%. `O=C(O)c1ccc(-c2cccc(Cl)c2)o1` was tested, and the survival was 67%. For `CCOc1ccc(OCC)c(NC(=O)CN(C)S(=O)(=O)c2ccc3[nH]c(=O)oc3c2)c1`, the survival was 85%. With `CCOc1ccc(-n2c(SCC(=O)N3CCOCC3)nc3c([nH]c4ccccc43)c2=O)cc1` the survival was 0% (active). Molecule `COc1ccccc1Nc1ncnc2c1nc1n2CCCCC1` has a survival of 128%. With `COc1ccccc1NC(=O)CSC1=Nc2ccccc2C2=NC(CC(=O)NCc3ccccc3)C(=O)N12` (centres undefined) the survival was 71%. `CC(=O)c1c(C)oc2c1cc(NS(=O)(=O)c1ccc(C(C)(C)C)cc1)c1ccccc12` was tested, and the survival was 64%. `O=C(NCc1ccc(Cl)cc1)c1cc2c(s1)-c1ccccc1SC2` gave a survival of 58%. Work on `O=C(NCc1ccc(F)cc1Cl)c1cc(=O)[nH]c2ccc(S(=O)(=O)N3CCCCC3)cc12` yielded a survival of 102%. Molecule `CCOc1ccc(OCC)c(NS(=O)(=O)c2ccc3c(c2)CCCN3C(C)=O)c1` has a survival of 73%. `Cc1ccc(CNC(=O)c2c3c(nc4ccccc24)C(=O)N(C2CCCCC2)C3)cc1` showed a survival of 91%. For `COc1ccc(CNC(=O)C(=O)Nc2c3c(nn2-c2ccccc2)CSC3)cc1`, the survival was 86%. For `Cc1cc(NC(=O)C2CCCN(S(=O)(=O)c3cn(C)cn3)C2)ccc1Br` (centres undefined), the survival was 102%. `CCc1ccc(CNC(=O)c2ccc(-c3nc(CS(=O)(=O)c4ccccc4)c(C)o3)cc2)cc1` was tested, and the survival was 54%. With `Cc1cccc(C(=O)Nc2ccc3oc(-c4ccncc4)nc3c2)c1` the survival was 62%. `COc1ccccc1CNC(=O)CCn1c(=O)c2ccccc2n(CC(=O)Nc2ccc(C)cc2Cl)c1=O` gave a survival of 77%. In the case of `CCOc1ccc(-c2cn3c(n2)sc2cc(C(=O)NCCCN4CCCCCC4)ccc23)cc1`, the survival is reported as -2% (active). `O=C(NCc1ccccc1)C1CCCN(c2ncccn2)C1` (centres undefined) showed a survival of 88%. With `CCN(CC)c1ccc2c(c1)OC(N)=C(C#N)C2c1cccc(F)c1` (centres undefined) the survival was 2% (active). Work on `CCCSc1oc(-c2cccs2)nc1S(=O)(=O)c1ccc(Cl)cc1` yielded a survival of 65%. For `Cc1nc2nc(SCC(=O)NCCc3ccc(Cl)cc3)nn2c(C)c1Cc1ccccc1Cl`, the survival was 99%. `CCN(C(=O)Cn1ncc2c(=O)oc3ccccc3c21)c1ccccc1F` showed a survival of 118%. With `CCOc1ccc(CCNC(=O)CCSCc2cccc(Cl)c2)cc1OCC` the survival was 81%. `CCn1cc2nc(SCc3ccccc3Cl)n(CCc3ccccc3)c(=O)c2n1` gave a survival of 74%. Work on `Cc1ccc(NC(=O)CSc2ccc(-c3ccccn3)nn2)cc1F` yielded a survival of 49%. `Cc1ccccc1OCc1ccc(-c2nc(C#N)c(NCc3cccnc3)o2)o1` was tested, and the survival was 43% (active). `COc1cccc(C(=O)Nc2ccc3nc(SCC(=O)N4CCOCC4)sc3c2)c1` gave a survival of 65%. Molecule `Cc1cc(C)c(NC(=O)Cn2c(=O)n(CC(=O)NCc3ccccc3Cl)c(=O)c3sccc32)c(C)c1` has a survival of 171%. `CC(C)(C)OC(=O)N1CCC(c2c(C(=O)N3CCN(c4ccccn4)CC3)cnn2-c2ccc(F)cc2F)CC1` was tested, and the survival was 79%. `Cc1ccc(NC(=O)c2cc(S(=O)(=O)NCCC3=CCCCC3)ccc2F)cc1F` gave a survival of 115%. Molecule `COc1cccc2c1Oc1ncccc1N(C(=O)CCC(=O)NCc1ccc(OC(C)C)cc1)C2` has a survival of 83%. With `Cc1ccc(/C=C/C(=O)Nc2ccc3nc(N4CCC(C)CC4)cc(C)c3c2)cc1` the survival was 122%. With `CCS(=O)(=O)N1CCc2cc(C(=O)NCc3ccc(C)cc3)ccc21` the survival was 82%. Molecule `CCC(=O)c1cc2c(cc1NC(=O)c1cccc(Cl)c1)OCCO2` has a survival of 105%. Molecule `COc1ccc(-c2nc3scc(CCNC(=O)Cc4ccc(F)cc4)n3n2)cc1` has a survival of 95%. `CCC1CCCCN1CCCNC(=O)c1c(O)nc2cc(C)ccn2c1=O` (centres undefined) was tested, and the survival was 80%. Molecule `COc1cc(NC(=O)N2CCC(CN3CCc4ccccc4C3)CC2)cc(OC)c1` has a survival of 70%. For `CCc1ccc(CN(Cc2ccco2)c2cnc(S(C)(=O)=O)nc2C(=O)Nc2c(C)cccc2C)cc1`, the survival was 36% (active). Molecule `O=C(NCc1ccc2c(c1)CCN2C(=O)c1ccc(Cl)cc1)c1ccco1` has a survival of 80%. For `CCCNC(=O)CSc1cn(CC(=O)N2CCCCCC2)c2ccccc12`, the survival was 84%.
